# From PubChem BioAssay AID652062 (Broad Institute, 2013)
# Screen size: about 1,400 compounds; about 1,100 (79%) were called active.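 The calls were made as follows: active = fitted half-maximal concentration of a falling signal no higher than twice the top valid dose in every test run; inconclusive = runs disagree, or flat partial inhibition, or poor fit; inactive = every run inactive: flat, wrong direction, or potency beyond limit.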 The set was probably picked from earlier hits. These entries were drawn from the full list. Measured potencies and affinities stand elsewhere.
# Test: inhibitors of clade B AD8 Env fusion, dose response, cell-based, cherry-pick (AID 652062)
# Conditions: HeLa-AD8 Env / CEM-CCR5 cell fusion, luciferase; at 35 µM (top of the series) unless noted
row,SMILES,"activity change, negative = inhibition"
1,C[C@H](CO)N1C[C@H](C)[C@H](CN(C)C(=O)Nc2ccccc2)Oc2c(NS(=O)(=O)c3ccc(F)cc3)cccc2C1=O,63.4% [at 8 µM]
2,C[C@H]1CN([C@@H](C)CO)C(=O)c2cccc(NC(=O)C3CCCCC3)c2O[C@H]1CN(C)S(C)(=O)=O,43.4%
3,C[C@@H]1CN([C@H](C)CO)C(=O)c2cccc(NS(=O)(=O)c3ccc(Cl)cc3)c2O[C@H]1CN(C)CC1CCCCC1,87% [at 8 µM]
4,CNC[C@@H]1Oc2c(N)cccc2C(=O)N([C@@H](C)CO)C[C@@H]1C,-6.55%
5,C[C@@H]1CN([C@H](C)CO)C(=O)c2cccc(NC(=O)c3cnccn3)c2O[C@H]1CN(C)Cc1ccccc1,8.76%
6,COc1ccccc1N/C(N)=N/c1nc(CSc2ccc(C)cc2)cc(=O)[nH]1,-51.5%
7,CCOC(=O)C1=C(C)N=C2c3ccccc3C(=O)C2C1c1ccc(Cl)cc1 (configuration not stated),-84.7%
8,CCOC(=O)c1ccc(NC2c3ncccc3C(=O)N2Cc2ccc(F)cc2)cc1 (configuration not stated),-27%
9,CC(CCc1ccco1)NC(=O)CCc1nnc2ccc(NCc3ccccc3Cl)nn12 (configuration not stated),87.2%
10,COc1cccc(S(=O)(=O)N[C@H]2CC[C@@H](CCN)O[C@@H]2CO)c1,11.2%
11,COc1cccc(S(=O)(=O)N[C@@H]2CC[C@H](CCN)O[C@H]2CO)c1,3.96%
12,O=C(Nc1cc2c3c(c1)CC(=O)N3CCC2)c1ccc(Cl)cc1,197% [at 16 µM]
13,COc1ccccc1CNC(=O)C[C@H]1C[C@@H]2c3cc(NC(=O)c4cccnc4)ccc3O[C@@H]2[C@@H](CO)O1,64.7%
14,CCCNC(=O)C[C@@H]1C[C@H]2c3cc(NC(=O)c4cccnc4)ccc3O[C@H]2[C@H](CO)O1,6.61%
15,CC1CCN(C(=O)c2ncn3c2C(=O)NC[C@@H]3C)CC1,15.1%
16,CCN(CC)C(=O)c1ncn2c1C(=O)NC[C@@H]2C,-31.4%
17,C[C@@H]1CN([C@@H](C)CO)S(=O)(=O)c2ccc(-c3ccc(F)cc3)cc2O[C@H]1CN(C)C(=O)C1CCCCC1,-27.8%
18,CC(C)C#Cc1ccc2c(c1)O[C@@H](CN(C)C(=O)C1CCCCC1)[C@H](C)CN([C@H](C)CO)S2(=O)=O,41.8% [at 16 µM]
19,C[C@@H]1CN([C@H](C)CO)S(=O)(=O)c2ccc(C#Cc3cccc(F)c3)cc2O[C@@H]1CN(C)C(=O)CN1CCOCC1,80.2%
20,CCC(=O)N(C)C[C@H]1Oc2cc(/C=C/c3ccccc3)ccc2S(=O)(=O)N([C@@H](C)CO)C[C@H]1C,-29.3%
21,CCCC#Cc1ccc2c(c1)O[C@@H](CN(C)C(=O)C1CCCCC1)[C@H](C)CN([C@H](C)CO)S2(=O)=O,90.1% [at 16 µM]
22,Cc1ccc(-c2ccc3c(c2)O[C@@H](CN(C)C(=O)C2CCCCC2)[C@H](C)CN([C@H](C)CO)S3(=O)=O)cc1,53.1% [at 16 µM]
23,Cc1ccc(C(=O)NCc2ccccn2)cc1S(=O)(=O)N1CCCCC1,24.4%

row,SMILES,"activity change, negative = inhibition"
1,Cc1ccc(S(=O)(=O)N(C)C[C@H]2Oc3ccc(NC(=O)Nc4cccc5ccccc45)cc3C(=O)N([C@H](C)CO)C[C@@H]2C)cc1,64%
2,CCC(=O)Nc1ccc2c(c1)C(=O)N(C)C[C@@H](OC)[C@H](C)CN(C(=O)CC)[C@@H](C)CO2,44.7%
3,CCS(=O)(=O)Nc1ccc2c(c1)C(=O)N(C)C[C@H](OC)[C@@H](C)CN(C(=O)C1CCC1)[C@H](C)CO2,25.1%
4,CCCC(=O)Nc1ccc2c(c1)OC[C@H](C)N(Cc1ccncc1)C[C@H](C)[C@H](OC)CN(C)C2=O,-9.34%
5,CCCC(=O)Nc1ccc2c(c1)OC[C@@H](C)N(C(=O)CN(C)C)C[C@H](C)[C@@H](OC)CN(C)C2=O,-23.4%
6,CO[C@H]1CN(C)C(=O)c2ccc(NC(=O)C3CC3)cc2OC[C@@H](C)N(C(C)=O)C[C@@H]1C,20%
7,CO[C@@H]1CN(C)C(=O)c2ccc(NS(C)(=O)=O)cc2OC[C@@H](C)N(C(=O)C2CCCCC2)C[C@H]1C,26.2%
8,CO[C@H]1CN(C)C(=O)c2cc(NS(=O)(=O)c3ccc(Cl)cc3)ccc2OC[C@@H](C)N(C)C[C@@H]1C,45%
9,CO[C@@H]1CN(C)C(=O)c2ccc(NC(C)=O)cc2OC[C@@H](C)N(Cc2cncnc2)C[C@@H]1C,15.1%
10,CO[C@H]1CN(C)C(=O)c2cc(NC(C)=O)ccc2OC[C@@H](C)N(Cc2nccs2)C[C@H]1C,20%
11,COc1ccccc1C(=O)Nc1ccc2c(c1)OC[C@H](C)N(C(C)=O)C[C@H](C)[C@H](OC)CN(C)C2=O,-17.7%
12,CCCC(=O)Nc1ccc2c(c1)C(=O)N(C)C[C@@H](OC)[C@@H](C)CN(Cc1nccs1)[C@@H](C)CO2,33.3%
13,CO[C@@H]1CN(C)C(=O)c2cc(NS(=O)(=O)c3ccc(C)cc3)ccc2OC[C@H](C)N(C(=O)NC(C)C)C[C@@H]1C,-8.46%
14,COc1ccccc1S(=O)(=O)Nc1ccc2c(c1)C(=O)N(C)C[C@@H](OC)[C@@H](C)CN[C@@H](C)CO2,-2.95%
15,CCOC(=O)CN1CCCc2nc(C)c(C)cc21,-11.4%
16,Cc1ccc(Cn2nnnc2CN2CCC(c3nc4ccc(Cl)cc4[nH]3)CC2)cc1,44.3%
17,CC(=O)c1ccc([C@H]2C[C@@]34CN(C(=O)OC(C)(C)C)S(=O)(=O)[C@H]3C[C@H]2O4)cc1,-3.29%
18,COc1ccc(C)cc1NC(=O)CCNS(=O)(=O)c1ccc2c(c1)CC(C)N2C(C)=O (configuration not stated),-17.8%
19,CNC[C@@H]1Oc2ccc(NS(C)(=O)=O)cc2CC(=O)N([C@H](C)CO)C[C@H]1C,18.9%
20,O=C(Nc1ccc(Cl)cn1)C1CCCN1S(=O)(=O)c1cccc2ccccc12 (configuration not stated),-67.5%
21,CCCN1[C@H](C(=O)N[C@@H](C)c2ccccc2)[C@@H](CO)[C@@H]2Cn3c(ccc(-c4cccc(F)c4)c3=O)[C@@H]21,99.2%
22,Cc1nc2ccccc2c2oc(C(=O)NCc3ccc4c(c3)OCO4)cc12,-50%
23,CCc1ccc(-c2nc(CN3CCC(C(=O)NCCc4ccc(OC)c(OC)c4)CC3)c(C)o2)cc1,-25.1%

row,SMILES,"activity change, negative = inhibition"
1,O=C(Cc1ccccc1)N[C@@H]1C=C[C@H](CC(=O)N2CCCCC2)O[C@@H]1CO,-10.8%
2,COc1ccc(S(=O)(=O)N[C@H]2C=C[C@H](CC(=O)N3CCN(c4ccccc4)CC3)O[C@@H]2CO)cc1,-26.4%
3,Cc1ccc(S(=O)(=O)N[C@@H]2CC[C@H](CCNC(=O)c3ccccc3F)O[C@H]2CO)cc1,23.6%
4,CC(C)CN(C(=O)c1ccc(S(=O)(=O)N2CCCCC2)cc1)C1CCS(=O)(=O)C1 (configuration not stated),-25.2%
5,COCc1[nH]nc2c1C(c1ccc(F)cc1)N(Cc1ccccc1)C2=O (configuration not stated),11.7%
6,O=C(Nc1ccc(F)cc1)Nc1ccc2c(c1)[C@H]1C[C@@H](CC(=O)N3CCCCC3)O[C@H](CO)[C@H]1O2,57.6%
7,CS(=O)(=O)N(Cc1ccc(Cl)cc1)c1ccc(C(=O)NCCC2=CCCCC2)cc1,-7.87%
8,CC(=O)OC1c2ccccc2C(=O)N1c1ccccc1C (configuration not stated),-15.7%
9,Cc1ccc(C2CC(=O)c3cnc(N4CCc5ccccc5C4)nc3C2)cc1 (configuration not stated),0.787%
10,COCC(=O)Nc1ccc2c(c1)C(=O)N(C)[C@H]1CC[C@H](CC(=O)NC3CCCC3)O[C@H]1CO2,17%
11,CN1C(=O)c2cc(NC(=O)NC3CCCC3)ccc2OC[C@@H]2O[C@H](CC(=O)NC3CCC3)CC[C@@H]21,-5.79%
12,CCNC(=O)Nc1ccc2c(c1)C(=O)N(C)[C@@H]1CC[C@@H](CC(=O)NCC3CCCCC3)O[C@@H]1CO2,-14.5%
13,CCNC(=O)C[C@H]1CC[C@@H]2[C@@H](COc3ccc(NC(=O)Cc4cccs4)cc3C(=O)N2C)O1,66.7%
14,Cc1nn(C)cc1NC(=O)C[C@H]1CC[C@@H]2[C@@H](COc3ccc(NC(=O)C4CCC4)cc3C(=O)N2C)O1,-24.8%
15,COc1ccc(NC(=O)C(=O)NCC2CCCN2S(=O)(=O)c2cccs2)cc1 (configuration not stated),23.4%
16,COc1ccc(OC)c(NC(=O)COc2ccc3c(c2)CCC3)c1,43.3%
17,COc1ccccc1CCNCc1ccc(OC)c(OCc2ccccc2)c1,45.9% [at 16 µM]
18,O=C(NCCCc1nc2ccccc2[nH]1)c1ccco1,-25.6%
19,C[C@H](O)[C@@H]1C(=O)N2CCc3c([nH]c4cccc(-c5ccccc5)c34)[C@@H]2C[C@@H]1N(C)C(=O)OCc1ccccc1,-17.1%
20,C=C(C)CN(CC)c1nc(N)c2c(N)nc3c(c2c1C#N)CC(=O)N3C12CC3CC(CC(C3)C1)C2,27.3%
21,COC(=O)[C@@]1(Cc2ccc(F)cc2)[C@H]2c3cc(C(=O)N(C)C)n(CCO)c3C[C@H]2CN1C(=O)c1ccccc1,39.7%
